# Calls of active or inactive are those of the source. The calls were made as follows: active = hit-call score of the fitted dose curve at least 0.9, where 1 is the maximum; inactive = score below 0.9.
# Experiments:
# [1] = ATG_CRE_CIS: Attagene CIS-FACTORIAL HepG2 Assay for human cAMP Responsive Element (CRE) binding protein 3 (AID 2282926); conditions: HepG2 CRE cis-reporter, Attagene multiplexed mRNA; actives raise or lower the signal
# How it was run: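 Induced reporter mRNA from a CRE cis element, measured in HepG2 among many multiplexed units at 24 h. Detection used RT-PCR plus capillary electrophoresis of fluorescent fragments; DMSO served as negative control.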
# [2] = molecular target: CCAAT/enhancer-binding protein beta (Homo sapiens) (UniProt P17676); assay: ATG_C_EBP_CIS: Attagene CIS-FACTORIAL HepG2 Assay for human CCAAT/Enhancer Binding Protein (C/EBP) beta (AID 2282927); conditions: HepG2 Attagene cis-factorial transcription factor reporter; actives raise or lower the signal
# How it was run: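 HepG2 transiently transfected with multiplexed reporter units under cis-regulatory promoters reporting endogenous C/EBPb activity. After 24 h exposure, reporter mRNA assayed by RT-PCR, fluorescent labelling, HpaI digestion and capillary electrophoresis; bidirectional fitting versus DMSO.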
# [3] = ATG_CMV_CIS: Attagene CIS-FACTORIAL HepG2 Assay for human CMV (Internal Marker) (AID 2282928); conditions: HepG2 CMV promoter reporter, transcription factor profiling; actives raise or lower the signal;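 also: endpoint acts as a background internal control marker rather than a target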
# How it was run: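 24 h chemical treatment, HepG2 with transient multi-reporter transfection; RNA → oligo(dT) RT → PCR → 6-FAM extension → HpaI digest → CE fluorescence. Bidirectional fit, DMSO negative control.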
# [4] = ATG_DR4_LXR_CIS: Attagene CIS-FACTORIAL HepG2 Assay for human Liver X Receptor (LXR), DR4 submotif (AID 2282929); conditions: HepG2 Attagene DR4 cis-reporter, mRNA transcription; actives raise or lower the signal
# How it was run: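 HepG2, transient MRTU transfection, cis-element (DR4) promoter; 24 h compound exposure; total RNA → oligo(dT) RT → PCR → 6-FAM primer extension → HpaI cut → CE. Gain/loss vs DMSO, bidirectional fit.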
# [5] = molecular target: Aryl hydrocarbon receptor (Homo sapiens) (UniProt P35869); assay: ATG_Ahr_CIS: Attagene CIS-FACTORIAL HepG2 Assay for human Aryl Hydrocarbon Receptor (Ahr) (AID 2282930); conditions: HepG2 AhR cis-factorial reporter transcription; actives raise or lower the signal
# How it was run: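 HepG2 cells transiently transfected with cis-element-driven multiplexed reporter units; endogenous AhR activity read as reporter mRNA 24 h after dosing, via RT-PCR, 6-FAM labelling, HpaI digestion and capillary electrophoresis. Bidirectional fit relative to DMSO.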
# Sequence of Aryl hydrocarbon receptor (Homo sapiens) (P35869 whole entry, looked up): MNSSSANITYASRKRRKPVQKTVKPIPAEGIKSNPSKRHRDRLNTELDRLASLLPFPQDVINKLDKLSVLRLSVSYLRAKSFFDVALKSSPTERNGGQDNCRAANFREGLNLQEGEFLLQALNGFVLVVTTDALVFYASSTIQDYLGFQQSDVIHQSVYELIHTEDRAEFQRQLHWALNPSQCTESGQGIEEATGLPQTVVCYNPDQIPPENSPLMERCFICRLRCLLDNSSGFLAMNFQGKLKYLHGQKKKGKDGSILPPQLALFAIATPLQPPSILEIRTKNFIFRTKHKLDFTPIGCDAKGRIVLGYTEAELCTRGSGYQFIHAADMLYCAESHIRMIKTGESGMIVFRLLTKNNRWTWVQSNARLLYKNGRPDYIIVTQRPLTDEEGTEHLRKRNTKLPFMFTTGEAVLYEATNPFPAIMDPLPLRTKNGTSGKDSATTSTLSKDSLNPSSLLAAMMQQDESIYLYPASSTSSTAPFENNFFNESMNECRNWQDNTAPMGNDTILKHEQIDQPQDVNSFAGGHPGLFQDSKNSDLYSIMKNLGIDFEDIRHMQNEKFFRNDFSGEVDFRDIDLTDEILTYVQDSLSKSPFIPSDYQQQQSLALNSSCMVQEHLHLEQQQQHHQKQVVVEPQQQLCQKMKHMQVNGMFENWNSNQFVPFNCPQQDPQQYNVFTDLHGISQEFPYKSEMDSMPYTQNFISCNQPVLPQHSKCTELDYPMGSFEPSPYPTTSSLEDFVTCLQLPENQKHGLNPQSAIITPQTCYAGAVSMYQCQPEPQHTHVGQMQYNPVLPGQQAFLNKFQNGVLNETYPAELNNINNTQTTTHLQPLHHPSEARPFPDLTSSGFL
# Sequence of CCAAT/enhancer-binding protein beta (Homo sapiens) (P17676 whole entry, looked up): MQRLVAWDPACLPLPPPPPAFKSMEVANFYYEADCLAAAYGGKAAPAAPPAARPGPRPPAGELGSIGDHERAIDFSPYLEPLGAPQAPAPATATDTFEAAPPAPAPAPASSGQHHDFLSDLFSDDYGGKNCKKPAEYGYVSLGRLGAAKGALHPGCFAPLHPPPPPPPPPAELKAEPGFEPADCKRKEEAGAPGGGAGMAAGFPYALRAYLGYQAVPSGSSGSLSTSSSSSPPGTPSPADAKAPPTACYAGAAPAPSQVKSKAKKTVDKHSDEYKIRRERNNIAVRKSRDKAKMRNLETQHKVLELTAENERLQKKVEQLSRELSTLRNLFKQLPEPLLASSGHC
smiles,measurement,setting,value
O=NN1CCCCCC1,outcome,[1],inactive
same,outcome,[2],inactive
same,outcome,[3],inactive
same,outcome,[4],inactive
same,outcome,[5],inactive
N#CCCC(Br)(C#N)CBr (stereo not given),AC50,[1],53.5 µM (active)
same,outcome,[2],inactive
same,AC50,[3],62.1 µM (active)
same,outcome,[4],inactive
same,AC50,[5],33.4 µM (active)
BrCc1ccc(Br)cc1,outcome,[1],inactive
same,outcome,[2],inactive
same,outcome,[3],inactive
same,outcome,[4],inactive
same,AC50,[5],60.9 µM (active)
O=c1[nH]c(=O)n(Cl)c(=O)n1Cl,outcome,[1],inactive
same,outcome,[2],inactive
same,outcome,[3],inactive
same,outcome,[4],inactive
same,outcome,[5],inactive
O=C(O)COc1ccc(Cl)cc1,outcome,[1],inactive
same,outcome,[2],inactive
same,outcome,[3],inactive
same,outcome,[4],inactive
same,outcome,[5],inactive
C=CC(F)(C(F)(F)F)C(F)(F)C(F)(F)F (stereo not given),outcome,[1],inactive
same,outcome,[2],inactive
same,outcome,[3],inactive
same,outcome,[4],inactive
same,outcome,[5],inactive
O=C1C=CC(=O)c2ccccc21,outcome,[1],inactive
same,outcome,[2],inactive
same,outcome,[3],inactive
same,outcome,[4],inactive
same,AC50,[5],0.652 µM (active)
Oc1c(Br)cc(Br)cc1Br,outcome,[1],inactive
same,outcome,[2],inactive
same,outcome,[3],inactive
same,AC50,[5],49.5 µM (active)
ClCCN1CCOCC1,outcome,[1],inactive
same,outcome,[2],inactive
same,outcome,[3],inactive
same,outcome,[5],inactive
CCCCOC(C)=O,outcome,[1],inactive
same,outcome,[2],inactive
same,outcome,[3],inactive
same,outcome,[5],inactive
Cc1ccc(OP(=O)(Oc2ccc(C)cc2C)Oc2ccc(C)cc2C)c(C)c1,outcome,[1],inactive
same,outcome,[2],inactive
same,outcome,[3],inactive
same,outcome,[5],inactive
Cc1cccc(OP(=O)(Oc2cccc(C)c2)Oc2cccc(C)c2)c1,outcome,[1],inactive
same,outcome,[2],inactive
same,outcome,[3],inactive
same,outcome,[4],inactive
same,outcome,[5],inactive
[F][Sn]([c]1ccccc1)([c]1ccccc1)[c]1ccccc1,AC50,[1],0.321 µM (active)
same,AC50,[2],2.15 µM (active)
same,AC50,[3],0.334 µM (active)
same,AC50,[5],0.329 µM (active)
N#CCC#N,outcome,[1],inactive
same,outcome,[2],inactive
same,outcome,[3],inactive
same,outcome,[5],inactive
CCCCN(CCCC)C(=S)[S-].CCCCN(CCCC)C(=S)[S-].[Ni+2],outcome,[1],inactive
same,outcome,[2],inactive
same,outcome,[3],inactive
same,outcome,[5],inactive
Cc1cc(C(C)(C)c2ccc(O)c(C)c2)ccc1O,AC50,[1],21.8 µM (active)
same,outcome,[2],inactive
same,AC50,[3],89.3 µM (active)
same,AC50,[5],89 µM (active)
CCN(CC)C(=O)C(Cl)=C(C)OP(=O)(OC)OC,outcome,[1],inactive
same,outcome,[2],inactive
same,outcome,[3],inactive
same,outcome,[5],inactive
CC(C)CC(C)(c1ccc(O)cc1)c1ccc(O)cc1,outcome,[1],inactive
same,outcome,[2],inactive
same,outcome,[3],inactive
same,outcome,[5],inactive
CC(C)C(C)(N)C#N (stereo not given),outcome,[1],inactive
same,outcome,[2],inactive
same,outcome,[3],inactive
same,outcome,[5],inactive
Cc1ccc2nc3sc(=O)sc3nc2c1,AC50,[1],6.6 µM (active)
same,AC50,[2],25 µM (active)
same,outcome,[3],inactive
same,outcome,[5],inactive
Oc1cccc(-c2ccccc2)c1,outcome,[1],inactive
same,outcome,[2],inactive
same,AC50,[3],67.7 µM (active)
same,outcome,[5],inactive
CCOCn1c(-c2ccc(Cl)cc2)c(C#N)c(Br)c1C(F)(F)F,AC50,[1],1.2 µM (active)
same,outcome,[2],inactive
same,outcome,[3],inactive
same,AC50,[5],170 µM (active)
Nc1ncn[nH]1,outcome,[1],inactive
same,outcome,[2],inactive
same,outcome,[3],inactive
same,outcome,[5],inactive
O=c1[nH]c2ccccc2n1C1CCN(CCCC(c2ccc(F)cc2)c2ccc(F)cc2)CC1,outcome,[1],inactive
same,AC50,[2],5.75 µM (active)
same,AC50,[3],3.71 µM (active)
same,outcome,[5],inactive
OC[P+](CO)(CO)CO,outcome,[1],inactive
same,outcome,[2],inactive
same,outcome,[3],inactive
same,outcome,[5],inactive
Brc1c(Br)c(Br)c(Oc2c(Br)c(Br)c(Br)c(Br)c2Br)c(Br)c1Br,outcome,[1],inactive
same,outcome,[2],inactive
same,outcome,[3],inactive
same,outcome,[5],inactive
c1ccc2c(c1)Oc1ccccc1O2,outcome,[1],inactive
same,outcome,[2],inactive
same,outcome,[3],inactive
same,AC50,[5],0.667 µM (active)
CCC[CH2][Sn]([CH2]CCC)([CH2]CCC)[CH2]CCC,outcome,[1],inactive
same,AC50,[2],5.44 µM (active)
same,outcome,[3],inactive
same,outcome,[5],inactive
CCOC(=O)OC1=C(c2cc(C)ccc2C)C(=O)NC12CCC(OC)CC2 (stereo not given),outcome,[1],inactive
same,outcome,[2],inactive
same,outcome,[3],inactive
same,outcome,[5],inactive
Nc1nc(N)nc(Cl)n1,outcome,[1],inactive
same,outcome,[2],inactive
same,outcome,[3],inactive
same,outcome,[4],inactive
same,outcome,[5],inactive
C=CC(Cl)CCl (stereo not given),outcome,[1],inactive
same,outcome,[2],inactive
same,outcome,[3],inactive
same,outcome,[5],inactive
CCCCOP(=O)(CCCC)OCCCC,outcome,[1],inactive
same,outcome,[2],inactive
same,outcome,[3],inactive
same,outcome,[4],inactive
same,outcome,[5],inactive
CC1(C)COP(Oc2ccccc2)OC1,outcome,[1],inactive
same,outcome,[2],inactive
same,outcome,[3],inactive
same,outcome,[5],inactive
CNC(=O)O/N=C/C(C)(C)S(C)(=O)=O,outcome,[1],inactive
same,outcome,[2],inactive
same,outcome,[3],inactive
same,outcome,[5],inactive
CCOP(=S)(OCC)O/N=C(\C#N)c1ccccc1,outcome,[1],inactive
same,outcome,[2],inactive
same,outcome,[3],inactive
same,AC50,[5],0.657 µM (active)
O=C(O)c1cc(I)cc(I)c1I,outcome,[1],inactive
same,outcome,[2],inactive
same,outcome,[3],inactive
same,outcome,[4],inactive
same,AC50,[5],40.8 µM (active)
CCN(CCO)CCO,outcome,[1],inactive
same,outcome,[2],inactive
same,outcome,[3],inactive
same,outcome,[5],inactive
O=C(NC(=O)c1c(F)cccc1F)Nc1cc(Cl)c(F)c(Cl)c1F,outcome,[1],inactive
same,outcome,[2],inactive
same,outcome,[3],inactive
same,outcome,[5],inactive
O=C(NC(=O)c1c(F)cccc1F)Nc1cc(Cl)c(Oc2ncc(C(F)(F)F)cc2Cl)c(Cl)c1,outcome,[1],inactive
same,outcome,[2],inactive
same,outcome,[3],inactive
same,outcome,[5],inactive
Cc1ccccc1OP(=O)(Oc1ccccc1)Oc1ccccc1,outcome,[1],inactive
same,outcome,[2],inactive
same,AC50,[3],76.5 µM (active)
same,outcome,[5],inactive
NC(=O)c1ccc(N)nc1,outcome,[1],inactive
same,outcome,[2],inactive
same,outcome,[3],inactive
same,outcome,[5],inactive
CC(C)(c1ccccc1)c1cc(-n2nc3ccccc3n2)c(O)c(C(C)(C)c2ccccc2)c1,outcome,[1],inactive
same,outcome,[2],inactive
same,outcome,[3],inactive
same,outcome,[5],inactive
CC(c1ccc(O)cc1)c1ccc(O)cc1,outcome,[1],inactive
same,outcome,[2],inactive
same,outcome,[3],inactive
same,outcome,[5],inactive
CC(C)(C)c1cc([N+](=O)[O-])cc(C(C)(C)C)c1O,outcome,[1],inactive
same,outcome,[2],inactive
same,AC50,[3],1.77 µM (active)
same,outcome,[5],inactive
O=C1c2ccccc2C(=O)C1C(=O)C(c1ccccc1)c1ccc(Cl)cc1 (stereo not given),AC50,[1],27.5 µM (active)
same,outcome,[2],inactive
same,AC50,[3],13.7 µM (active)
same,AC50,[5],8.72 µM (active)
O=S(=O)(Oc1ccc(Cl)cc1)c1ccc(Cl)cc1,outcome,[1],inactive
same,outcome,[2],inactive
same,AC50,[3],49 µM (active)
same,outcome,[5],inactive
Cc1cc(Cl)ccc1OC(C)C(=O)O (stereo not given),outcome,[1],inactive
same,outcome,[2],inactive
same,outcome,[3],inactive
same,outcome,[4],inactive
same,AC50,[5],28.5 µM (active)

# Reference: PubChem BioAssay (EPA / NIEHS)
